Assay: MM1S cell viability effects, profiling panel, calcein-AM fluorescence, 48 h, basal (AID 1165);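 note: viability of MM1S multiple myeloma cells under basal unstimulated conditions; test concentration not given here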
Details: higher = more signal

Row | Compound | z-score
1 | COCCOC(=O)N1C(=O)[C@@]2(c3cc(C#CCC(C(=O)OC)C(=O)OC)ccc31)[C@H](c1ccc(O)cc1)N1[C@H](c3ccccc3)[C@H](c3ccccc3)OC(=O)[C@H]1[C@@H]2C(=O)N1CCc2cc(OC)c(OC)cc2C1 | -0.243
2 | C[C@]1(C(=O)O)c2ccccc2C(=O)N(Cc2cc(C(F)(F)F)cc(C(F)(F)F)c2)[C@H]1c1ccc(CO)cc1 | -0.103
3 | O=C(N1CCOCC1)[C@]1(CCS(=O)(=O)c2ccccc2)N=C(c2ccc(OCCCO)cc2)O[C@@H]1c1ccccc1 | -0.345
4 | CC1(C)OB(/C=C\CC(OC(=O)c2ccncc2)c2ccccc2)OC1(C)C (stereo not given) | -0.475
5 | COC(=O)[C@]1(Cc2ccccc2CN=[N+]=[N-])N=C(c2ccc(OCCCO)cc2)O[C@@H]1c1ccccc1N=[N+]=[N-] | -3.55
6 | CC(C)(C)OC(=O)CC[C@@]1(C(=O)N2CCOCC2)N=C(c2ccc(OCCCO)cc2)O[C@@H]1c1ccccc1CN=[N+]=[N-] | -0.169
7 | COC(=O)[C@@]1(Cc2ccccc2)[C@H]2c3cc(C(=O)N(C)C)n(Cc4ccc(Cl)c(C(F)(F)F)c4)c3C[C@H]2CN1C(=O)c1ccccc1 | -2.56
8 | CN1C(=O)C2C(C1=O)C1C=C(CCCO)C2C(C2CC2)N1C (stereo not given) | 0.828
9 | CO[C@H]1O[C@H](CO)[C@@H](OC(=O)CCc2ccccc2)[C@@H]2OC(=O)[C@@H](Cc3ccc4ccccc4c3)C/C=C/C[C@H](Cc3ccc4ccccc4c3)C(=O)O[C@@H]12 | -0.52
10 | C=C(C(=O)CC[C@@H](OC(=O)c1ccccc1-c1ccccc1C(=O)O)c1ccc(OCCO)cc1)C(C)C | -3.22

Reference: PubChem BioAssay
